HP1b chromo inh – HTS for Inhibitors of HP1-beta Chromodomain Interactions with Methylated Histone Tails | 390,000 tested, 0.56% active | Potency, µM (highest dose often 114 µM), for the others: top-dose activity change, negative = inhibition, actives largely listed as inhibitors | Chromobox protein homolog 1 (Homo sapiens), P83916 | AID 540317, 2011 | AlphaScreen HP1-beta / biotin-H3K9me3 peptide binding; also: potency is read from the fitted curve at half-maximal effect; nearly all actives have a fitted effect of over 70% in size
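AlphaScreen: HP1-beta (50 nM) preformed 30 min with biotin-H3(1-18)K9me3 peptide (50 nM) in PBS pH 7.4, 0.01% Tween-20. Compound added for 30 min at RT, then streptavidin donor/nickel chelate acceptor beads (10 ug/mL) for 30 min.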
PI5P4Ka inh – qHTS for Inhibitors of phosphatidylinositol 5-phosphate 4-kinase (PI5P4K). Phosphatidylinositol 5-phosphate 4-kinase type-2 alpha (Homo sapiens), P48426. PI5P4Kalpha enzyme, ADP-Glo luminescence, 60 min; active compounds read low. max response, %. 330,000 tested, 1.2% active. AID 652105, 2013; active = max response of -50% or lower; inconclusive = between -30% and -50%; inactive = -30% or higher; also: value at the top dose of about 77 µM; % is scaled to controls: 0 for no effect and ±100 for the full control effect
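Controls without substrate or without enzyme flank wells where PI5P4Kalpha converts substrate using 5 microM ATP (final). Incubation lasts 60 minutes at room temperature; ADP formed is read by ADP-Glo luminescence.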
BAZ2B inh – qHTS Assay for Inhibitors of BAZ2B; AlphaScreen BAZ2B-H3K14Ac peptide displacement; 360,000 tested, 4.4% active; Potency, µM (series often up to 114 µM), for inactives: top-dose activity change, negative = inhibition, hits mostly inhibitors; Bromodomain adjacent to zinc finger domain protein 2B (Homo sapiens), Q9UIF8; also: potency is read from the fitted curve at half-maximal effect; % is scaled to controls: 0 for no effect and ±100 for the full control effect; nearly all actives have a fitted effect of over 60% in size
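Complex of BAZ2B and biotin-H3K14Ac (50 nM apiece) forms over 30 min at RT, then faces library compounds up to 110 uM for another 30 min; AlphaScreen beads added, 20 min dark incubation, luminescence read.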
G9a block – qHTS Assay for Inhibitors of Histone Lysine Methyltransferase G9a; Histone-lysine N-methyltransferase EHMT2 (Homo sapiens), Q96KQ7; G9a H3K9 monomethylation, AlphaScreen, 2 h; Potency, µM (titrated, usually from 102 µM), for inactives: at the top dose activity, negative = inhibition, usual class: inhibitors; 350,000 tested, 8.8% active; also: potency is read from the fitted curve at half-maximal effect; % is scaled to controls: 0 for no effect and ±100 for the full control effect; nearly all actives have a fitted effect of over 75% in size
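Methyltransferase reactions run at room temperature for 2 h (20 nM enzyme, 500 nM biotin-H3K9 peptide, 20 uM SAM) after a 15 min compound preincubation; product detected by AlphaScreen beads and anti-H3K9me1 antibody.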
L3MBTL1 block – qHTS Assay for the Inhibitors of L3MBTL1. Potency, µM (highest dose often 57.1 µM), for inactives: top-dose activity, negative = inhibition, most hits filed as inhibitors. 230,000 tested, 0.66% active. AlphaScreen L3MBTL1–H3K9me1 peptide binding; also: potency is read from the fitted curve at half-maximal effect; % is scaled to controls: 0 for no effect and ±100 for the full control effect; nearly all actives have a fitted effect of over 60% in size
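AlphaScreen proximity signal between nickel-chelate acceptor and streptavidin donor beads (final 10 ug/mL) reports binding of 50 nM L3MBTL1 to 75 nM biotin-H3 K9me1 peptide; complex incubated with compounds 30 min at room temperature; cefsulodin titration as control.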
JMJD2A Tudor – qHTS Assay for Inhibitors of JMJD2A-Tudor Domain. Potency, µM (doses to about 114 µM), without a hit: at the top dose activity change, negative = inhibition, most hits filed as inhibitors. AID 504339, 2011. AlphaScreen JMJD2A-Tudor / H3K4me3 peptide binding. 390,000 tested, 4.4% active; also: potency is read from the fitted curve at half-maximal effect; % is scaled to controls: 0 for no effect and ±100 for the full control effect; nearly all actives have a fitted effect of over 50% in size
Numbers without * were called inactive; ? = inconclusive; / = no result shown; [ ] = another dose, or the depositor's remark. This is a sample that favours compounds with a hit; in the whole collection about 11% have one here. Unless noted, calls follow the shape of the dose curve; as a rule, active = well fitted inhibition curve with a large enough effect; inconclusive = small, poorly fitted or top-dose-only effect; inactive = no such curve, though single readings can be large or run the other way.

SMILES | HP1b chromo inh | PI5P4Ka inh | BAZ2B inh | G9a block | L3MBTL1 block | JMJD2A Tudor
Cc1ccc(C)c(CN2C(=O)c3ccccc3S(=O)c3ccc(C(=O)NCCc4ccc(Cl)cc4)cc32)c1 (stereo unspecified) | 19% | / | -11% | -28%[59 µM] | / | -6%
O=C(NCC(c1cccnc1)N1CCc2ccccc21)c1cccc(F)c1 (stereo unspecified) | 45% | / | -17% | -8%[59 µM] | / | -4%
Cc1cc2oc(=O)cc(CN3CCCC3)c2cc1C | / | -6 | / | / | / | /
COc1ccc(/C=C2\SC(=O)NC2=S)cc1OC | ? | -70* | 40µM* | 6.3µM* | -11% | 79µM*
O=C1CSC(=S)N1/N=C/C=C/c1ccccc1 | ? | -63* | ? | 40µM* | -25% | ?
CCCCC/C=C\C\C=C/C=C/C=C/[C@@H](SC[C@H](NC(=O)CC[C@H](N)C(=O)O)C(=O)NCC(=O)O)[C@@H](O)CCCC(=O)O | / | / | / | 3%[59 µM] | / | /
CCN1/C(=C\C(C)=O)Sc2ccc(OC)cc21 | 12% | / | -28% | 5µM* | / | -23%
Cn1c(SCC(=O)NNC(=S)Nc2ccccc2)nnc1-c1ccccc1 | 37% | 1 | 1% | ? | 5% | -16%
COc1cccc(NC(=O)CSC2=Nc3ccccc3N=C(c3ccc(F)cc3)C2)c1 | 0%[57 µM] | / | ? | -11%[59 µM] | / | -26%
CNC(=O)N(O)C1N(/N=C/c2ccc(SC)cc2)C(=S)SC1(C)C (stereo unspecified) | 19% | 2 | -35% | -1% | / | -24%
Cc1ccc(C(=O)c2oc3ccccc3c2NC(=O)COc2ccccc2Cl)cc1 | 37% | / | 50µM* | -38%[59 µM] | / | -9%
N#Cc1ccc(C(=O)OCC(=O)N2CCOCC2)cc1 | 29% | 3 | -25% | 50µM* | / | 1%
CN(C)CCC(c1ccccc1)c1ccccn1 (stereo unspecified) | 19% | 2 | ? | -4%[59 µM] | 7% | -7%
CCSc1cc(C2C(C(=O)OC)=C(C)NC3=C2C(=O)CCC3)c(C)o1 (stereo unspecified) | ? | -3 | ? | 7.1µM* | -1% | ?
CCCCNC(=O)CS(=O)Cc1nc(-c2ccc(C)cc2)oc1C (stereo unspecified) | 30% | 3 | 6% | -28% | 4% | -15%
COc1ccc(OC)c(CNC(=O)NCc2noc3ccc(C)cc23)c1 | 59% | / | 5% | 24%[59 µM] | / | 6%
Cc1ccc(-n2c(SCCC(C)C)nc3sc4c(c3c2=O)CC(C)(C)OC4)cc1 | 23% | / | 1% | 2%[59 µM] | / | -15%
Cc1ccc(NC(=O)Cn2cc(C(=O)c3ccco3)c3ccccc32)cc1C | 13% | / | 1%[57.1 µM] | -1%[59 µM] | / | -19%
CCOC(=O)c1c(C)sc(-c2c(-c3cc(C)ccc3C)[nH]c3c2c(=O)[nH]c(=O)n3C)c1O | 10% | / | 50µM* | ? | / | -27%
O=C1N/C(=C/c2ccsc2)C(=O)N1c1ccccc1 | 25% | 0 | -1% | / | -3% | 2%
CC(C)(C)NC(=O)C(=O)NNC(=O)c1cccc(Br)c1 | 39% | 0 | ? | 26% | / | -12%[57.1 µM]
O=C(NCc1ccccc1Cl)c1ccc2oc(=O)n(Cc3ccccc3)c2c1 | 39% | / | 0% | 23%[59 µM] | / | 11%
COc1ccccc1OCCCOc1c(C)cc(C)cc1Br | 177% | 20 | 151% | 103%[59 µM] | 43% | 87%
CCOc1ccc(N(CC(=O)Nc2ccc(OC)cc2)S(=O)(=O)c2ccc(Cl)cc2)cc1 | 40% | / | 6% | -18%[59 µM] | / | -7%
COc1ccc(C2CC(c3ccccc3)Oc3cc4c(cc32)OCO4)cc1 (stereo unspecified) | ? | / | / | / | / | 35µM*
SMILES | HP1b chromo inh | PI5P4Ka inh | BAZ2B inh | G9a block | L3MBTL1 block | JMJD2A Tudor
CC1=C(/C=C/C(C)=C/C=C/C(C)=C/CO)C(C)(C)CCC1 | 17% | -1 | / | / | / | -14%
COc1ccc(/C=N/NC(=O)COc2cccc3ccccc23)c(C(=O)O)c1OC | 11% | -12 | ? | 14µM* | -14% | -16%
CC(C)[C@H](NC(=O)C1CC(=O)N(c2ccc3c(c2)OCO3)C1)C(=O)NC1CCCC1 (stereo partly specified) | 65% | -18 | ? | 56µM* | / | 21%
CCn1c(C(=O)N2CCc3ccccc3C2)cc2sccc21 | 20% | 1 | -35% | 50µM* | / | -35%
Cc1cn(C2CC3OCC(NC(=O)C4CCCN4C(=O)OC(C)(C)C)C3O2)c(=O)[nH]c1=O (stereo unspecified) | 46% | / | / | / | / | -13%
O=C(COc1cccc(Cl)c1)NNC(=S)Nc1ccccc1 | ? | 12 | 9% | 7.1µM* | -2% | -29%[57.1 µM]
NC(C(=O)O)[C@@H]1CC(Cl)=NO1 (stereo partly specified) | / | / | / | -34%[2.33 µM] | / | /
Cc1cc(C(=O)OC(C)C(=O)Nc2nc(-c3ccccc3)cs2)c(C)o1 (stereo unspecified) | 2% | / | -28% | -4%[12.7 µM] | / | -26%
COc1ccc(/C=C/C(=O)Nc2ccc(-n3nncc3-c3ccccc3)cc2)cc1OC | -14% | -22 | 2% | 45µM* | -11% | -18%
O=C(N/N=C/c1cc(Br)cc([N+](=O)[O-])c1O)c1ccc(NC(=O)c2ccc(F)cc2)cc1 | ? | -16 | 13µM* | 35µM* | / | 32µM*
c1ccc(-n2nc3c(ccc4cnnc43)[nH]2)cc1 | -6% | 0 | 50µM* | 18µM* | -5% | 16%[11.4 µM]
S=C(NCC1CCCO1)N1CCN(Cc2ccccc2)CC1 (stereo unspecified) | 20µM* | -3 | 20µM* | 16µM* | -5% | 0.89µM*
Fc1ccccc1-c1ccc(-c2nc3ccc(Cl)cn3c2Nc2ccc(Cl)cc2)o1 | ? | / | / | / | / | 45µM*
CC(=O)Nc1ccc(C2C(=O)c3ccccc3C2=O)cc1 | -17% | -17 | -36% | 50µM* | -9% | -25%
CCCc1cc(=O)[nH]c(Nc2ccccc2O)n1 | 36% | / | -5% | -7%[59 µM] | / | -1%
CCN(Cc1ccccc1)Cc1ccc(OCc2ccccc2)cc1 | -7% | 5 | ? | / | 49% | 28µM*
Cc1c(-c2ccccc2)sc(N)c1C(=O)N1CCOCC1 | ? | -5 | -28% | 4µM* | 2% | 2%[11.4 µM]

Screening results as filed in PubChem BioAssay.
